Measurements taken from PubChem BioAssay (NCATS).
A number with no mark means an inactive call. Inconclusive results are not listed. The source made the active and inactive calls. The call rests on the fitted dose curve; in most records, active means well fitted inhibition curve with a large enough effect; inconclusive means small, poorly fitted or top-dose-only effect; inactive means no such curve, though single readings can be large or run the other way.

Test: qHTS assay for measurement of the activity of small molecule inhibitors on Zika virus induced Caspase-3 activity in human iPSC derived neural progenitor cells (hNPCs) (AID 1224857); further: % of control where 0% means no effect; nearly all actives have a fitted effect of over 65% in size
Settings: hNPCs ZIKV-induced caspase-3/7, Caspase-Glo luminescence, 6 h; series mostly up to 45.7 µM; activity change, negative = inhibition: at the top concentration
In short: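 Quantitative HTS format: human iPSC neural progenitors, 1 h compound pretreatment, ZIKV 2 FFU/cell for 6 h at 37 C. Percent inhibition derived from luminescent caspase-3/7 signal between uninfected and infected controls.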

Row | Compound | activity change, negative = inhibition [%] | Potency
1 | CN[C@@H]1C[C@@H](c2ccc(Cl)c(Cl)c2)c2ccccc21 | 7.2 | 
2 | CN1C2CCC1CC(OC(=O)c1cc(Cl)cc(Cl)c1)C2 (stereo not given) | 11.6 | 
3 | CC(=CCCC1=CCC(C2=CC(=O)OC2O)OC1O)CCC1=C(C)CCCC1(C)C (stereo not given) | 46.6 | 
4 | COC(=O)[C@@H](N)CCCN=C(N)N[N+](=O)[O-] |  | inactive
5 | NC1CCc2cc(O)c(O)cc2C1 (stereo not given) | 21.2 | 
6 | C[C@]12CC[C@H]3[C@@H](CCC4=CC(=O)CC[C@@]43C)[C@H]1CC[C@H]2OC(=O)CCC1CCCC1 | 173 | 
7 | CC(Cc1ccc(O)cc1)NCC(O)c1cc(O)cc(O)c1 (stereo not given) |  | inactive
8 | c1ccc(C2(c3ccccc3)CC2C2=NCCN2)cc1 (stereo not given) | -10.6 | 
9 | C#CCOC(=O)C1=CCCN(C)C1 | 22 | 
10 | Cc1nccc2c1[nH]c1ccccc12 | 4.15 | 

Test: qHTS assay for measurement of the activity of small molecule inhibitors on Zika virus induced Caspase-3 activity in human astrocytoma cells (AID 1224859);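 further: plate controls were ZIKV-infected untreated cells for no effect and uninfected cells for full effect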
Settings: SNB-19 ZIKV-induced caspase-3/7, luminescence, 6 h; series mostly up to 45.7 µM; activity change, negative = inhibition: at the top concentration
In short: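 Readout is luminescence from Caspase-Glo 3/7 added after a 6 h ZIKV infection (2 FFU/cell) of compound-pretreated (1 h) SNB-19 cells; data expressed as % inhibition versus uninfected and infected wells.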

Row | Compound | activity change, negative = inhibition [%] | Potency
11 | CSCC[C@@H](NC(=O)[C@@H](Cc1ccccc1)NC(=O)CNC(=O)CNC(=O)[C@@H](N)Cc1ccc(O)cc1)C(=O)O | 388 | 
12 | CC(=O)NCCc1c[nH]c2ccccc12 | -9.05 | 
13 | CNCCc1ccc(O)c(O)c1 | 4.16 | 
14 | C/C=C(/C)C(=O)O[C@H]1C(C)=C2[C@H]([C@@H]1OC(=O)CCCCCCC)[C@@](C)(OC(C)=O)C[C@H](OC(=O)CCC)[C@@]1(O)[C@H]2OC(=O)[C@@]1(C)O | 305 | 
15 | NC(=NCCC[C@H](N)C(=O)O)N[N+](=O)[O-] | -8.65 | 
16 | NC(CCP(=O)(O)O)C(=O)O (stereo not given) | -0.365 | 
17 | CC(=O)[C@H]1CCC2C3CC[C@H]4C[C@H](O)CC[C@]4(C)C3CC[C@@]21C (stereo not given in full) | 6.81 | 
18 | CCNC(=O)CC1N=C(c2ccc(Cl)cc2)c2cc(OC)ccc2-n2c(C)nnc21 (stereo not given) | 6.86 | 
19 | CC1(N2CCC(n3c([C@@H]4CCCNC4)nc4ccccc43)CC2)CCCCCCC1 | 1.04 | 
20 | NC(CP(=O)(O)O)C(=O)O (stereo not given) | -13.5 | 
21 | CCCCCCCCCCCCCCCC[N+](C)(C)C | 73.6 | 
22 | CCCN(CCC)C1CCc2ccc(O)cc2C1 (stereo not given) | -3.69 | 
23 | CCCN(CCC)[C@@H]1CCc2ccc(O)cc2C1 | 0.229 | 
24 | O=C(O)Cc1cnc[nH]1 | -3.56 | 
25 | CNCCc1c[nH]c2ccc(O)cc12 | -0.978 | 
26 | C[C@@H](N)Cc1cnc[nH]1 | -7.31 | 
27 | NC(=O)CN1CC(O)CC1=O (stereo not given) | -0.498 | 
28 | CCCCc1ccc(C(=O)O)nc1 | -14.9 | 
29 | C=CCN1CC[C@]23CCCCC2[C@H]1Cc1ccc(O)cc13 (stereo not given in full) | 0.576 | 
30 | C[N+]1(C)C2CCC1CC(OC(=O)C(CO)c1ccccc1)C2 (stereo not given) |  | inactive

Row | Compound | activity change, negative = inhibition [%] | Potency
31 | c1ccc2sc(C3(N4CCCCC4)CCCCC3)cc2c1 | 3.75 | 
32 | C=C[C@@H]1CN2CCC1C[C@@H]2[C@@H](O)c1ccnc2ccccc12 (stereo not given in full) | 11 | 
33 | O=C1CCCN1CC#CCN1CCCC1 | 28.7 | 
34 | NCCc1c[nH]c2ccc(O)cc12 | -8.25 | 
35 | O=C(O)CC[N+](=O)[O-] | -2.47 | 
36 | Cc1[nH]nc2ccc(-c3cncc(OC[C@@H](N)Cc4c[nH]c5ccccc45)c3)cc12 | 184 | 
37 | O=c1cccc2n1CC1CNC[C@H]2C1 | 25.2 | 
38 | CN[C@@H]1C[C@@H](c2ccc(Cl)c(Cl)c2)c2ccccc21 | 6.82 | 
39 | C=C1C[C@H]2[C@H]3CCC(=O)[C@@]3(C)CC[C@@H]2[C@@]2(C)C=CC(=O)C=C12 | 10.7 | 
40 | CN1C2CCC1CC(OC(=O)c1cc(Cl)cc(Cl)c1)C2 (stereo not given) | 4.78 | 
41 | CC(=CCCC1=CCC(C2=CC(=O)OC2O)OC1O)CCC1=C(C)CCCC1(C)C (stereo not given) | 22.3 | 
42 | COC(=O)[C@@H](N)CCCN=C(N)N[N+](=O)[O-] |  | inactive
43 | CC(C)NC(C)Cc1ccc(I)cc1 (stereo not given) | 3.54 | 
44 | NC1CCc2cc(O)c(O)cc2C1 (stereo not given) | -10.4 | 
45 | C[C@]12CC[C@H]3[C@@H](CCC4=CC(=O)CC[C@@]43C)[C@H]1CC[C@H]2OC(=O)CCC1CCCC1 | -15.5 | 
46 | COC1=CC(C)=C[C@@H](C)[C@@H](O)[C@@H](C)CC(C)=CC=C[C@H](OC)[C@H]([C@@H](C)[C@@H](O)[C@H](C)[C@@]2(O)C[C@@H](O)[C@H](C)[C@@H](C(C)C)O2)OC1=O | 22.5 | 
47 | CC(Cc1ccc(O)cc1)NCC(O)c1cc(O)cc(O)c1 (stereo not given) |  | inactive
48 | c1ccc(C2(c3ccccc3)CC2C2=NCCN2)cc1 (stereo not given) | 5.9 | 
49 | C#CCOC(=O)C1=CCCN(C)C1 | 9.51 | 
50 | Cc1nccc2c1[nH]c1ccccc12 | 1.75 | 
